# Test results published in PubChem BioAssay (Tox21).
# Where “and” joins values, the source holds several entries; their conditions need not be identical. Identical values can stand only once. Records with an inconclusive call do not appear. Where a call stands in place of a potency, no number is given. A number with no mark means an inactive call. Calls of active or inactive are those of the source. Calls come from the whole dose curve; as a rule, active = well fitted curve in the direction sought with a large enough effect in the repeat runs; inconclusive = weak or mixed curves; inactive = no such curve, though single readings can be large; an effect the other way counts as inactive or inconclusive.
# What was measured:
# [1] = A CellTox Green Cytotoxicity Assay to monitor cytotoxicity in HEK293 cells - 40 hour (AID 1224871); note: nearly all actives have a fitted effect of over 45% in size; note: potency is the fitted concentration of half-maximal effect
# Procedure, shortened: (§1)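 Each value comes from one timepoint of a single continuous run in which HEK293 cells with CellTox Green were exposed to compound for up to 40 h at 37 C, dye fluorescence rising with cell death.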
# [2] = qHTS RealTime-Glo MT Cell Viability Assay in HEK293 cells - 16 hour (AID 1224872); note: nearly all actives have a fitted effect of over 50% in size; note: potency is the fitted concentration of half-maximal effect
# Procedure, shortened: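 Homogeneous bioluminescent viability format in HEK293 cells (600 cells/well). Following 5 h at 37 C/5% CO2, 23 nL compound was pintooled; the signal was measured repeatedly during 40 h incubation.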
# [3] = qHTS RealTime-Glo MT Cell Viability Assay in HepG2 cells - 8 hour (AID 1224873); note: nearly all actives have a fitted effect of over 55% in size; note: potency is the fitted concentration of half-maximal effect
# Procedure, shortened: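 Real-time viability: cells seeded at 600 per well together with NanoLuc and cell-permeant prosubstrate, compounds added after 5 h incubation. Luminescence tracked at 0, 8, 16, 24, 32 and 40 h of exposure.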
# [4] = qHTS RealTime-Glo MT Cell Viability Assay in HEK293 cells - 40 hour (AID 1224874); conditions: RealTime-Glo luminescence; max response: active compounds read low; note: nearly all actives have a fitted effect of over 50% in size; note: potency is the fitted concentration of half-maximal effect
# Procedure, shortened: (§2)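 qHTS format; HEK293 cells with NanoLuc/prosubstrate reagent, 37 C/5% CO2 for 5 h pre-dosing; compounds 23 nL in DMSO; luminescence at each time point reflects viable cells.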
# [5] = A CellTox Green Cytotoxicity Assay to monitor cytotoxicity in HEK293 cells - 24 hour (AID 1224875); note: nearly all actives have a fitted effect of over 45% in size; note: potency is the fitted concentration of half-maximal effect
# Procedure, shortened: as §1
# [6] = A CellTox Green Cytotoxicity Assay to monitor cytotoxicity in HepG2 cells - 16 hour (AID 1224876); note: nearly all actives have a fitted effect of over 45% in size
# Procedure, shortened: (§3)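 Continuous culture of HepG2 cells with a membrane-impermeant DNA dye; rising fluorescence marks dead cells. Compound exposure lasted up to 40 h at 37 C, with reads every 8 h from 0 h.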
# [7] = qHTS RealTime-Glo MT Cell Viability Assay in HepG2 cells - 32 hour (AID 1224877); note: nearly all actives have a fitted effect of over 55% in size; note: potency is the fitted concentration of half-maximal effect
# Procedure, shortened: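 Cell number in HepG2 cultures estimated from NanoLuc luminescence generated by metabolic reduction of a prosubstrate by living cells. The homogeneous, nonlytic format allowed repeated reads at 0, 8, 16, 24, 32 and 40 h of compound exposure.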
# [8] = A CellTox Green Cytotoxicity Assay to monitor cytotoxicity in HepG2 cells - 24 hour (AID 1224878); note: nearly all actives have a fitted effect of over 45% in size; note: potency is the fitted concentration of half-maximal effect
# Procedure, shortened: as §3
# [9] = A CellTox Green Cytotoxicity Assay to monitor cytotoxicity in HepG2 cells - 40 hour (AID 1224879); note: nearly all actives have a fitted effect of over 40% in size; note: potency is the fitted concentration of half-maximal effect
# Procedure, shortened: as §3
# [10] = qHTS RealTime-Glo MT Cell Viability Assay in HEK293 cells - 0 hour (AID 1224880)
# Procedure, shortened: as §2
Compound,Potency [1],Potency [2],Potency [3],max response [4],Potency [5],Potency [6],Potency [7],Potency [8],Potency [9],Potency [10],Potency [4]
NC(=O)CC[C@@H]1NC(=O)[C@H](Cc2ccccc2)NC(=O)[C@H](Cc2ccc(O)cc2)NC(=O)CCSSC[C@@H](C(=O)N2CCC[C@H]2C(=O)N[C@@H](CCCN=C(N)N)C(=O)NCC(N)=O)NC(=O)[C@H](CC(N)=O)NC1=O,inactive,inactive,inactive,0.946%,inactive,inactive,inactive,inactive,inactive,inactive,–
C[C@H](CCC(=O)O)[C@H]1CC[C@H]2[C@@H]3CC[C@@H]4C[C@H](O)CC[C@]4(C)[C@H]3CC[C@]12C,inactive,inactive,inactive,-16.2% and -15.3%,inactive,–,inactive,–,–,inactive,–
Oc1cccc2cc3cccc(O)c3c(O)c12,inactive,inactive,inactive,0.771%,inactive,inactive,inactive,inactive,inactive,inactive,–
Cc1onc(-c2ccccc2Cl)c1C(=O)N[C@@H]1C(=O)N2[C@@H]1SC(C)(C)[C@@H]2C(=O)O,inactive,inactive,inactive,-0.669%,inactive,inactive,inactive,inactive,inactive,inactive,–
Cc1onc(-c2c(Cl)cccc2Cl)c1C(=O)N[C@@H]1C(=O)N2[C@@H]1SC(C)(C)[C@@H]2C(=O)O,inactive,inactive,inactive,9.42%,inactive,inactive,inactive,inactive,inactive,inactive,–
Cc1cc(O)c(C(C)(C)C)cc1Sc1cc(C(C)(C)C)c(O)cc1C,54.8 µM (active),24.5 µM (active),43.6 µM (active),–,48.9 µM (active),–,48.9 µM (active),54.8 µM (active),48.9 µM (active),inactive,21.8 µM (active)
O=C1CCCCCN1SSN1CCCCCC1=O,49 µM (active),inactive,inactive,-12.6%,inactive,inactive,–,–,54.9 µM (active),inactive,–
O=C(Nc1cccc(Cl)c1)OCC#CCCl,43.6 µM (active),54.9 µM (active),43.6 µM (active),–,inactive,inactive,43.6 µM (active),–,–,inactive,49 µM (active)
CCCCN1C(=O)[C@@H]([C@H](O)C2CCCCC2)NC(=O)C12CCN(Cc1ccc(Oc3ccc(C(=O)O)cc3)cc1)CC2,inactive,inactive,inactive,–,inactive,inactive,inactive,inactive,inactive,inactive,–
